Screening results deposited in PubChem BioAssay by Sanford-Burnham Center for Chemical Genomics.
Sampled rows, rich in hits. Any-hit rate of the full collection: about 2.2%.
KKLEB cytotox = CF airway cell cytotoxicity counter-screen | hit rate 0.36% among 360,000 | activity change (cytotoxicity), % at 5 µM | KKLEB CF airway cells viability, ATPlite luminescence, overnight; active compounds read low; cells stimulated with P. aeruginosa culture filtrate;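 active means corrected activity change at or below -50% at 5 µM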
C8 TRAIL sens = caspase-8 TRAIL sensitization. hit rate 1% among 360,000. NB7+C8 cells + TRAIL, ATPlite viability luminescence. AID 624354. inhibition (viability loss, TRAIL sensitization), % at 10 µM;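 active means compounds causing at least 50% loss of cell viability in the single-dose screen, relative to plate controls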
HIF-2a inh = inhibitors of HIF-2a. inhibition, % at 18.8 µM. 786-0 RCC cells HIF-2a reporter, luciferase luminescence, overnight. AID 624352. hit rate 0.72% among 360,000;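 active means inhibition of the luminescence signal of 40% or more relative to plate controls, in a single-dose primary screen at 18.75 µM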
CF NFkB block = blocks PAF-induced NF-kB reporter in cystic fibrosis cells; KKLEB NF-kB-GFP reporter, GFP fluorescence overnight; inhibition, % at 5 µM; hit rate 0.86% among 360,000;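 active means at least 50% inhibition at 5 µM, scaled per plate between neutral and stimulator controls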;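 further: PAF is a Pseudomonas aeruginosa culture filtrate used as stimulus; plate controls were PAF-stimulated DMSO wells for no effect and unstimulated DMSO wells for full effect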
iPSC survival up = enhancers of human iPSC single-cell survival. AID 602274. hiPSC single-cell survival, ATPlite luminescence; 100% = ROCK inhibitor wells, 0% = DMSO. hit rate 0.044% among 360,000. survival enhancement, % at 20 µM; in the data active means survival enhancement above about 18%;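 further: cells exposed to compounds for 16 hours before the ATP read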
PPC-1+TRAIL kill = kills PPC-1 cancer cells in the presence of TRAIL; hit rate 0.41% among 220,000; cell killing (% activity), % at 4 µM or 5 µM; PPC-1 cells + TRAIL, ATPLite viability luminescence; AID 1443;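 active means cell killing above 50% in the first pass at 4 µM, then a duplicate retest at 5 µM averaging 50% or more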;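 further: plate controls were cells with TRAIL plus DMSO for no effect and medium-only wells lacking cells for full effect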
Numbers without * were called inactive; x = no result shown.

SMILES	KKLEB cytotox	C8 TRAIL sens	HIF-2a inh	CF NFkB block	iPSC survival up	PPC-1+TRAIL kill
COc1ccccc1Nc1nc(N)nc(CCl)n1	-8	92*	5	13	0	26
CC1(C)N=C(N)N=C(N)N1c1ccc(OCC(=O)N2CCOCC2)cc1	7	75*	11	-30	4	x
CC(=O)Nc1ccc(NC(=O)c2nc(S(=O)(=O)Cc3ccccc3)ncc2Cl)cc1	-77*	16	0	96*	0	x
CC(C)c1ccc(Nc2nc(Cl)nc(NCCO)n2)cc1	-3	7	-21	8	0	x
CCCCn1c(N)c(N(CCOC)C(=O)CCC2CCCCC2)c(=O)[nH]c1=O	21	-11	0	-23	0	x
COc1ccc(-c2nnc3n2N=C(C)CS3)cc1	-6	-3	-2	11	7	20
CC/C(=N\NC(=O)c1csc(C)c1C)c1cccs1	2	50*	-233	-12	-4	40
COc1ccc(N2CCN(C(=O)C(Cc3ccccc3)n3cccc3)CC2)cc1 (centres undefined)	26	-8	10	-14	-4	82*
O=C1C(Cl)=C(NC(=O)c2ccccc2)C(=O)C(Cl)=C1NC(=O)c1ccccc1	7	11	72*	52*	-1	x
CC(C)OC(=O)c1sc2nc(-c3ccccc3)ccc2c1N	-33	54*	-91	8	-3	32
O=C(Nc1cccc(-c2nc3ccccc3s2)c1)c1cccs1	15	0	-122	-28	-1	0
CCOc1cccc(/C=N/NC(=S)Nc2ccccc2[N+](=O)[O-])c1O	-12	53*	48*	1	2	20
COC(=O)C1(C)Cc2cc(OC(C)=O)c(OC(C)=O)cc2N1 (centres undefined)	x	x	x	x	x	-9
COC(=O)c1c(NC(=O)Cc2ccccc2)sc2c1CCN(C(C)C)C2	20	11	-31	-18	7	x
COc1ccc(-c2nc(-c3ccccn3)ncc2S(C)(=O)=O)cc1	-1	-7	7	-3	-1	-12
CC(C)N1CCc2c(sc(NC(=O)c3nc4ccccc4s3)c2C(N)=O)C1	-14	7	-70	-18	2	20
COc1ccc2cc3cc(C(=O)NC4CC4)sc3nc2c1	-29	77*	-30	-24	0	x
Cc1ccc2c(c1)N=C(c1ccccc1)CC(C(Cl)Cl)=N2	7	58*	-202	-6	-1	39
O=C(Nc1ccc(Cl)c(Cl)c1)Nc1ccc(Br)cc1F	-64*	2	-195	71*	-1	-5
COc1ccc(S(=O)(=O)N2CCOCC2)cc1NC(=O)/C=C/c1ccc(F)cc1	4	5	15	11	0	x
COc1ccc(N2CCN(S(=O)(=O)c3cc4c(cc3C)NC(=O)CO4)CC2)cc1	10	2	8	-18	1	x
CSc1ccc(/C=N/NC(=O)c2cccc(O)c2)cc1	-13	74*	-203	-11	-4	54*
Cc1cc(C(=O)COC(=O)C2=COCCO2)c(C)n1-c1ccccc1	-19	73*	14	0	-2	x
O=[N+]([O-])c1cc(S(=O)(=O)Oc2ccccc2)ccc1Cl	-72*	58*	88*	88*	-2	x
Cc1ccc(SCc2cc(=O)[nH]c(Nc3nc(C)c4ccc(C)cc4n3)n2)cc1	-16	-2	19	5	-1	19
SMILES	KKLEB cytotox	C8 TRAIL sens	HIF-2a inh	CF NFkB block	iPSC survival up	PPC-1+TRAIL kill
C/C(Cn1nnc([N+](=O)[O-])n1)=N\NC(=O)c1ccc(O)cc1O	11	45	11	-8	0	34
O=C(NCC(O)c1ccccc1)c1ccc(Cl)c(S(=O)(=O)N2CCCCC2)c1 (centres undefined)	-11	16	-32	-10	0	x
Cc1ccc(S(=O)(=O)c2c(N)n(CCCN(C)C)c3nc4ccccc4nc23)cc1	-8	7	20	21	0	4
O=C(CCN1C(=O)c2ccc([N+](=O)[O-])cc2C1=O)Nc1ccccc1C(=O)O	-6	21	10	-12	0	5
N/C(=N\OC(=O)C12CC3CC(CC(C3)C1)C2)c1ccncc1	-1	20	-22	-9	0	-13
Cc1ccsc1C(=O)Nc1nc2ccccc2[nH]1	1	60*	-195	-22	-1	41
CCC(CC)C(=O)N(C)c1c(C)nc2c(OCc3cccc(Cl)c3)cccn12	7	-18	17	-9	0	x
CC(C)(NC(=O)c1cc(Cl)c2ccccc2c1O)C(=O)O	-1	-23	21	-14	1	-6
C=CCNC(=O)c1cc(-c2ccc3c(c2)OCO3)on1	4	51*	-48	-28	-1	x
COc1cccc(C(=O)Nc2ccc(NC(=O)C3CCCCC3)nc2)c1	8	-6	-13	2	0	x
CCc1nnc(NC(=O)c2nc(S(=O)(=O)Cc3ccccc3)ncc2Cl)s1	-94*	94*	54*	90*	0	x
CCOC(=O)/C(=C\c1ccc(OC(F)F)cc1)C1=Nn2c(nnc2-c2ccc(Cl)cc2)SC1	-90*	94*	97*	88*	-3	29
C#Cc1ccc([C@@H]2C=C(C(=O)Nc3ccccc3)O[C@H](OCC)[C@H]2CCCO)cc1	0	80*	0	-3	-3	21
CCOC(=O)C1(C)/C(=N/Nc2ccccc2OC)C(=O)C(=O)N1c1ccccc1 (centres undefined)	6	3	5	14	-1	-4
CC(C)N=c1scc(-c2cccs2)n1/N=C/c1ccc(O)c(O)c1O	-2	17	-72	-23	-2	-1
CC1CCC(NC(=O)c2nc(Cn3ccc([N+](=O)[O-])n3)no2)CC1 (centres undefined)	-2	4	9	-9	0	x
COc1ccc2c(c1OC)C(=O)N1c3ccccc3C(=O)N(c3ccc(F)cc3)C21 (centres undefined)	-4	29	-5	32	3	11
c1ccc(C2=Nn3c(nnc3-c3cccs3)SC2)cc1	-13	-17	-1	-12	0	1
O=C(/C=C/c1ccc([N+](=O)[O-])cc1)c1cccs1	7	25	-65	14	-1	19
COc1ccc(CNC(=O)Nc2nc(C(N)Cc3ccc(Cl)cc3)cs2)cc1 (centres undefined)	-12	39	-6	19	-5	x
COC(=O)c1ccc(/C=C(\C#N)c2ccccn2)cc1	-8	52*	-344	-20	0	43
COc1coc(C(O)CN)cc1=O (centres undefined)	-2	-3	-2	11	-1	-3
C=CCn1c2ccccc2c(=O)c2cc(C#CC[C@@H](C)O)ccc21	-5	53*	-297	11	-4	x
Cc1cc(O)ccc1N/C=C/c1onc(C)c1[N+](=O)[O-]	-52*	8	-171	37	-1	15
Cn1nc([N+](=O)[O-])nc1S(C)(=O)=O	6	-2	-4	70*	-3	-3
